Reference: the supplement of paper PMC10849652
The full data set covers some 8,800 targets. This sample favours those with a hit. About 0.5% of all pairs of compound and target were hits. Values without a mark were called inactive.

Assays:
Test in all cases: log2 fold change, soluble protein after heating vs DMSO (PISA); higher = thermal stabilisation; K562 lysate, 10 uM; active = over 0.2 and 3.5 SD of the protein, either way, in both replicates (recomputed)
[1] = compound: CS(=O)(=O)CCNCc1ccc(-c2ccc3ncnc(Nc4ccc(OCc5cccc(F)c5)c(Cl)c4)c3c2)o1 [lapatinib]
Outline: (§1)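 A 30 min treatment with 10 μM compound was applied to crude K562 extract at 1 mg/mL protein in PBS pH 7.4 with 1 mM MgCl2. Heating for 3 min spanned 48°C-58°C, after which aliquots were pooled, adjusted to 0.5% NP-40 at 4°C and spun at 21,000xg for 90 min. TMTpro 16plex LC-MS/MS of the supernatant, with channel sums equalised, gave values recorded as log-two fold change in thermal stability against solvent controls, from duplicates.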

[2] = compound: CS(=O)(=O)N1CCN(Cc2cc3nc(-c4cccc5[nH]ncc45)nc(N4CCOCC4)c3s2)CC1 [pictilisib]
Outline: as §1

[3] = compound: C[C@@H](Oc1cc(-c2cnn(C3CCNCC3)c2)cnc1N)c1c(Cl)ccc(F)c1Cl [crizotinib]
Outline: as §1

[4] = compound: C[C@H](C1=CC=C(C=C1)C(=O)NC2=C3C=CNC3=NC=C2)N
Outline: as §1

[5] = compound: C[C@H](Nc1ncnc2nc[nH]c12)c1cc2cccc(Cl)c2c(=O)n1-c1ccccc1 [duvelisib]
Outline: as §1

[6] = compound: Cc1cc(Nc2cc(CN3CCOCC3)c3nc(C)c(Cc4ccc(Cl)cc4F)n3n2)n[nH]1 [gandotinib]
Outline: as §1

[7] = compound: Cc1cc(Nc2cc(N3CCN(C)CC3)nc(Sc3ccc(NC(=O)C4CC4)cc3)n2)n[nH]1 [tozasertib]
Outline: as §1

[8] = compound: Cc1ccc(-n2nc(C(C)(C)C)cc2NC(=O)Nc2ccc(OCCN3CCOCC3)c3ccccc23)cc1 [doramapimod]
Outline: as §1

[9] = compound: Cc1ccc(NC(=O)c2ccc(CN3CC[C@H](N(C)C)C3)c(C(F)(F)F)c2)cc1Nc1nccc(-c2cncnc2)n1 [bafetinib]
Outline: as §1

[10] = compound: Cc1cccc(CC(=O)N2CCc3c2ccc(-c2cn(C)c4ncnc(N)c24)c3F)n1
Outline: as §1

[11] = compound: Cc1cn(-c2cc(NC(=O)c3ccc(C)c(Nc4nccc(-c5cccnc5)n4)c3)cc(C(F)(F)F)c2)cn1 [nilotinib]
Outline: as §1

[12] = compound: Cc1nc(Nc2n[nH]c3c2CN(C(=O)N[C@H](CN(C)C)c2ccccc2)C3(C)C)c2sccc2n1
Outline: as §1

[13] = compound: Cc1nc(Nc2ncc(C(=O)Nc3c(C)cccc3Cl)s2)cc(N2CCN(CCO)CC2)n1 [dasatinib]
Outline: as §1

[14] = compound: Cc1ncc(-c2ccnc(Nc3ccc(S(C)(=O)=O)cc3)n2)n1C(C)C
Outline: as §1

[15] = compound: Cn1cc(-c2ccc3c(c2)CCN3C(=O)Cc2cccc(C(F)(F)F)c2)c2c(N)ncnc21
Outline: as §1

[16] = compound: Cn1cc(CNCC2CCN(c3ncc(C(=O)NO)cn3)CC2)c2ccccc21 [quisinostat]
Outline: as §1

[17] = compound: Cn1cncc1[C@@](N)(c1ccc(Cl)cc1)c1ccc2c(c1)c(-c1cccc(Cl)c1)cc(=O)n2C [tipifarnib]
Outline: as §1

[18] = compound: NC(=O)Nc1cc(-c2cccc(F)c2)sc1C(=O)N[C@H]1CCCNC1
Outline: as §1

[19] = compound: NC(=O)c1cnc(N[C@@H]2CCCC[C@@H]2N)nc1Nc1cccc(-n2nccn2)c1
Outline: as §1

[20] = compound: NC1(c2ccc(-c3nc4ccn5c(=O)[nH]nc5c4cc3-c3ccccc3)cc2)CCC1
Outline: as §1

Chain of UniProt Q8TBZ3 (Q8TBZ3 whole entry, looked up): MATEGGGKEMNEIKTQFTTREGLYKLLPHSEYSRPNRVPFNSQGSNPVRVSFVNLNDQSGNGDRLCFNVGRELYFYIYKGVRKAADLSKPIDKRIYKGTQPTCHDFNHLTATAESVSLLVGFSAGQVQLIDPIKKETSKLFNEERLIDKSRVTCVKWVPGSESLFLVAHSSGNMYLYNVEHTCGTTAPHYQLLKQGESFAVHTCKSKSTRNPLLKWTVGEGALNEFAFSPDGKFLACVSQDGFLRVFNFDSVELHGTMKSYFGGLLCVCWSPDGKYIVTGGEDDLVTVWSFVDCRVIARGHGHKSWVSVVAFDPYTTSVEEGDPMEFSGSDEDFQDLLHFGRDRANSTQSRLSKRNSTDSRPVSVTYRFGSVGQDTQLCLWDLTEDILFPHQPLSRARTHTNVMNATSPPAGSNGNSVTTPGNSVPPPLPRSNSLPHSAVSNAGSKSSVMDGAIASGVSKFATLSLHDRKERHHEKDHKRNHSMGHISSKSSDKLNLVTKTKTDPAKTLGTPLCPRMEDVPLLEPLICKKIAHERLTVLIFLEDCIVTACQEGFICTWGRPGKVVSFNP
Chain of UniProt Q9ULU4 (Q9ULU4 whole entry, looked up): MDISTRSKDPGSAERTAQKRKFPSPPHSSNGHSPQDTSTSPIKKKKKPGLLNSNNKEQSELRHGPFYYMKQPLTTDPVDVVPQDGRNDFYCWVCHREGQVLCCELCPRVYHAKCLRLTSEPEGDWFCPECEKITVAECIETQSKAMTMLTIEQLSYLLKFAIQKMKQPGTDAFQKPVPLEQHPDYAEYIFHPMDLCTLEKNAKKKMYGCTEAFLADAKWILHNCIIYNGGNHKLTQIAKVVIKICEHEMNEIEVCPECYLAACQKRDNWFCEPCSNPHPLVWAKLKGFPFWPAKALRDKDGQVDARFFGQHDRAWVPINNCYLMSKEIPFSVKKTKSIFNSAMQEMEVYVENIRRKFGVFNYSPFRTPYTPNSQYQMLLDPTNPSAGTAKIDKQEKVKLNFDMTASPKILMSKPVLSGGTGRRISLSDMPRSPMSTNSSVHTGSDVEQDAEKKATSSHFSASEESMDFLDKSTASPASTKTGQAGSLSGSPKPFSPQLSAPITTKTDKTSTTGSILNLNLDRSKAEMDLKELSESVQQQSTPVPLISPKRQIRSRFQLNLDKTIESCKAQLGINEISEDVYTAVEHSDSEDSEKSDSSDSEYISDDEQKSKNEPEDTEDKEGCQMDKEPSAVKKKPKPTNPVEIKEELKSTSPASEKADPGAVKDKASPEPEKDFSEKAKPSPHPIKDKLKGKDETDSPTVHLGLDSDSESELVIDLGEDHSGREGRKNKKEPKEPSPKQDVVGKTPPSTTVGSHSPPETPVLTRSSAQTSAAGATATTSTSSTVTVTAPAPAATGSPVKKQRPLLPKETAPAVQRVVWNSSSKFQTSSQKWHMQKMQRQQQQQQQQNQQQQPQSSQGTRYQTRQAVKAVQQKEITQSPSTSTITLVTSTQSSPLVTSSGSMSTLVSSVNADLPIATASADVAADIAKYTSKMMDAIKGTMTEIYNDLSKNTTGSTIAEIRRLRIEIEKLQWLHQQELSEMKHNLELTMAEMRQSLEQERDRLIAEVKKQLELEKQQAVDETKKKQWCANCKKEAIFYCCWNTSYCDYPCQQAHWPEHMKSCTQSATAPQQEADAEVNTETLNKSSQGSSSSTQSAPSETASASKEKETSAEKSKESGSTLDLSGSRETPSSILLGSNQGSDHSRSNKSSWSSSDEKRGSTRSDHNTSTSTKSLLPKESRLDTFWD
Chain of UniProt Q9BZI7 (Q9BZI7 whole entry, looked up): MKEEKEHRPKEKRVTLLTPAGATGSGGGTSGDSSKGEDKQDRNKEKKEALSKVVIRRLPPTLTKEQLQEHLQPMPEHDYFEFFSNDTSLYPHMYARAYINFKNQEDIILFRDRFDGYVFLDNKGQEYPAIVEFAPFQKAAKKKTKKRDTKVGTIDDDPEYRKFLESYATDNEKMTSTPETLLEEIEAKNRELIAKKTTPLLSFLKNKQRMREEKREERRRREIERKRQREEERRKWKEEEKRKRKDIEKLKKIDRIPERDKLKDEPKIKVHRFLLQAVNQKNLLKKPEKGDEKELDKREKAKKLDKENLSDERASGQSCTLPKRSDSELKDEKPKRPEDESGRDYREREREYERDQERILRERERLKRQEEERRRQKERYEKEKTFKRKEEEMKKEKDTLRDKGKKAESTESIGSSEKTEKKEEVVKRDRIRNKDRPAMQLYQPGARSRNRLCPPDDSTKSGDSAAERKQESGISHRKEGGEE
Chain of UniProt P07947 (P07947 whole entry, looked up): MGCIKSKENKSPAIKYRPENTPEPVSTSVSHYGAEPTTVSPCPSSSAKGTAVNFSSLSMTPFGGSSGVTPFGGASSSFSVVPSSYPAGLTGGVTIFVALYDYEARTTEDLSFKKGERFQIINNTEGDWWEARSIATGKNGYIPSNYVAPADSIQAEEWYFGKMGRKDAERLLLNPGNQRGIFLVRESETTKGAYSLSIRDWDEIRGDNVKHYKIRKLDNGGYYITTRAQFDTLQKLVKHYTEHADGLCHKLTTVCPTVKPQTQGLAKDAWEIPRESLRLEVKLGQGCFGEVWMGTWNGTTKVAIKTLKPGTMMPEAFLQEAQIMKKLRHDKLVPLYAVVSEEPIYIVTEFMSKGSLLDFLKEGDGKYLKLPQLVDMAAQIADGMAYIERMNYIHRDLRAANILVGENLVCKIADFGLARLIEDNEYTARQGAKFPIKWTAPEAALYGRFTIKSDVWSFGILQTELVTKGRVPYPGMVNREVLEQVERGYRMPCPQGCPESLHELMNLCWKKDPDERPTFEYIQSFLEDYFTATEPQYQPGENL
Chain of UniProt Q5VZL5 (Q5VZL5 whole entry, looked up): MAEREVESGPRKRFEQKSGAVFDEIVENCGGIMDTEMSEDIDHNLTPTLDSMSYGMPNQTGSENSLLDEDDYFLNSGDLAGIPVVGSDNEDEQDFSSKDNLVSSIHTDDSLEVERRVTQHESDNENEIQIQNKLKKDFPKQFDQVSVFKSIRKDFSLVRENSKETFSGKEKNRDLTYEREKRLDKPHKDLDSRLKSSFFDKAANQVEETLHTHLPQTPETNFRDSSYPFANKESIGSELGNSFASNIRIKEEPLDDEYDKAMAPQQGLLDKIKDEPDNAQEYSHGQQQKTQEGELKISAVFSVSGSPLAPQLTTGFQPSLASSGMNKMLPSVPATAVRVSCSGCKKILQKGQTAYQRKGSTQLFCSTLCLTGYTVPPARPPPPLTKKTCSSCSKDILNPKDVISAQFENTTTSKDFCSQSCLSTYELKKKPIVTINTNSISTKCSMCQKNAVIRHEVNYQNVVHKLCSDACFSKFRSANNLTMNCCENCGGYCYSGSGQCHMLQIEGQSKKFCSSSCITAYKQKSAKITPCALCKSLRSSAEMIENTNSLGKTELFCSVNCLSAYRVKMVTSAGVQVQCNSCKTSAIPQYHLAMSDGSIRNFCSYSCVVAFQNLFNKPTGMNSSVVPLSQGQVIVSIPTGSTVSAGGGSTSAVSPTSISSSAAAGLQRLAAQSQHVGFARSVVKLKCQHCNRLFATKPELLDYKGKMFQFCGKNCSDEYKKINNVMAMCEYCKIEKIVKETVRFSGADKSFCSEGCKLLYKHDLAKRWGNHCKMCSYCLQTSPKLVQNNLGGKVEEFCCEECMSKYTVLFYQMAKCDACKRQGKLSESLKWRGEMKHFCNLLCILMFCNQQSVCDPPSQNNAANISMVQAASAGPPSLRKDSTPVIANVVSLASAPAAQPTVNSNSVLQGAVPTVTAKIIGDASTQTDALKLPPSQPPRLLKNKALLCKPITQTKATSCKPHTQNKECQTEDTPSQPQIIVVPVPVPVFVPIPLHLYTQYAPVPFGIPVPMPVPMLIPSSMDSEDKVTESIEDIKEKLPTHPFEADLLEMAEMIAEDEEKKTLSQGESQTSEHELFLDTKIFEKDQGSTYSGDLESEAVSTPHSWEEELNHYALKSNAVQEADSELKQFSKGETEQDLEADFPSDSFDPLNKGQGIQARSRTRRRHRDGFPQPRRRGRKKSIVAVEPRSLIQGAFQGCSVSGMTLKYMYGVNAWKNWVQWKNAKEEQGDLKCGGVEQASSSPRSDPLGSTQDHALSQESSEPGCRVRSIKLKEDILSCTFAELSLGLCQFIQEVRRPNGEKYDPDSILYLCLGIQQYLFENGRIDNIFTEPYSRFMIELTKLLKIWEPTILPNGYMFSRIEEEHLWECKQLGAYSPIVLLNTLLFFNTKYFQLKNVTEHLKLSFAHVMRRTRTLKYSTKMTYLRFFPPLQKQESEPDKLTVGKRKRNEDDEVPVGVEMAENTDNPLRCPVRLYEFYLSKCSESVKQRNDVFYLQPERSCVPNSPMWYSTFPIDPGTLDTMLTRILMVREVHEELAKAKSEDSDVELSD
Chain of UniProt Q99986 (Q99986 whole entry, looked up): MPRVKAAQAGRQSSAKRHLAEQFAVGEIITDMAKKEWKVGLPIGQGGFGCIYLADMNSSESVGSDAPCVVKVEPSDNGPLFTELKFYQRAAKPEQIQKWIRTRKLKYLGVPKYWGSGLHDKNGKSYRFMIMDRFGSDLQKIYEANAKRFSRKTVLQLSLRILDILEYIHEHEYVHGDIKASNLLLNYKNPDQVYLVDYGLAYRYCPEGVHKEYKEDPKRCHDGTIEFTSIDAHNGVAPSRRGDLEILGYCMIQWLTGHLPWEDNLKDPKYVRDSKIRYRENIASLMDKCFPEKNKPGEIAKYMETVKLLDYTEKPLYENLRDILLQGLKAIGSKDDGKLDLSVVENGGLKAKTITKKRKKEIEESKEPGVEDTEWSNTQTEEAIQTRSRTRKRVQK
Chain of UniProt Q9NZ43 (Q9NZ43 whole entry, looked up): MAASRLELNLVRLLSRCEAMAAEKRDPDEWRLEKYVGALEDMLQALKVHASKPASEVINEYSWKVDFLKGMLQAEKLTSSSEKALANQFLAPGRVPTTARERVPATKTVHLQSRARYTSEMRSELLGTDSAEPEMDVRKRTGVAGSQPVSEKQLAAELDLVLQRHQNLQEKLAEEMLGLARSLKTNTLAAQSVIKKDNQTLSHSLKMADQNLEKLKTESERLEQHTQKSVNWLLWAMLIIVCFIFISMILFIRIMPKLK

Target	log2 fold change [1]	log2 fold change [2]	log2 fold change [3]	log2 fold change [4]	log2 fold change [5]	log2 fold change [6]	log2 fold change [7]	log2 fold change [8]	log2 fold change [9]	log2 fold change [10]	log2 fold change [11]	log2 fold change [12]	log2 fold change [13]	log2 fold change [14]	log2 fold change [15]	log2 fold change [16]	log2 fold change [17]	log2 fold change [18]	log2 fold change [19]	log2 fold change [20]
VRK1 (UniProt Q99986)	-0.005	0.002	-0.023	0.172	0.013	-0.078	-0.052	-0.052	-0.042	-0.014	-0.002	0	-0.001	0.005	0.032	-0.059	-0.018	0.015	0.003	-0.046
VPS41 (UniProt P49754)	-0.018	-0.046	-0.011	0.079	-0.021	-0.093	0.047	0.023	-0.021	-0.05	0.034	0.014	-0.038	0.001	0.057	-0.048	-0.029	0.029	0.001	-0.009
USP8 (UniProt P40818)	-0.011	-0.048	-0.009	0.002	-0.023	-0.077	-0.013	0.001	-0.026	0.017	-0.014	-0.007	0.005	0.042	0.024	-0.015	-0.01	0.016	-0.016	0.026
ZNF217 (UniProt O75362)	-0.02	0.059	-0.025	-0.045	-0.011	-0.009	0.044	0.004	0.037	0.052	0.06	0.026	0.001	0.054	-0.057	-0.179	-0.086	0.014	0.021	-0.075
YES1 (UniProt P07947)	0	-0.063	-0.128	-0.101	-0.066	0.212	-0.105	-0.005	0.155	0.092	0.043	0.008	0.154	-0.104	-0.087	-0.084	-0.157	0.589 (active)	0.032	0.054
UPF3B (UniProt Q9BZI7)	0.005	0.021	0.007	-0.171	0.016	0.037	0.031	0.003	-0.012	0.067	-0.016	0.012	0.004	0.014	0.005	-0.013	0.014	0.022	-0.025	-0.003
ZNHIT6 (UniProt Q9NWK9)	0.042	0.006	-0.006	0.061	-0.002	0.008	-0.029	-0.024	-0.026	-0.004	-0.023	0	-0.037	-0.005	0.004	-0.04	0.014	0.087	0.028	-0.022
VPS37B (UniProt Q9H9H4)	0.016	-0.053	0.017	0.034	-0.009	-0.028	0.021	0.006	-0.034	-0.04	0.025	-0.078	-0.024	0.046	-0.01	-0.05	-0.002	-0.024	-0.005	0
ZMYND8 isoform 19 (UniProt Q9ULU4)	-0.017	-0.044	-0.109	-0.105	-0.006	0.092	0.035	0.001	-0.028	0.049	-0.011	-0.056	-0.019	0.022	0.036	-0.073	-0.025	-0.004	0.009	0.043
USE1 (UniProt Q9NZ43)	-0.035	0.088	-0.057	0.039	-0.056	-0.103	0.011	0.112	-0.019	0.027	-0.019	0.038	0.068	0.057	0.02	0.08	-0.021	0.029	-0.027	0.025
USP34 (UniProt Q70CQ2)	-0.002	-0.008	-0.094	0.03	0.004	-0.122	0.011	0.01	-0.041	0.018	-0.018	-0.002	-0.042	-0.018	0.023	-0.041	0.021	0.074	0.018	0
USP9X (UniProt Q93008)	-0.031	-0.027	-0.058	-0.015	-0.017	-0.127	0.011	0.004	-0.034	0.027	-0.01	0	-0.045	0.002	0	-0.017	-0.024	0.03	0.02	-0.003
VCPIP1 (UniProt Q96JH7)	-0.061	-0.053	-0.052	-0.059	-0.002	-0.038	-0.028	0.025	-0.043	0.1	-0.006	0.044	-0.045	-0.025	0.016	-0.046	0.011	0.031	0.029	-0.059
WDR20 isoform 7 (UniProt Q8TBZ3)	0.015	-0.006	-0.069	-0.416 (active)	0.043	-0.009	0	-0.022	0.07	0.081	-0.001	0.029	0.055	-0.229	0.038	0.027	-0.174	0.009	-0.026	-0.042
ZNF346 (UniProt Q9UL40)	0.01	-0.008	0.009	-0.01	-0.009	-0.026	0.005	0.02	-0.043	-0.072	-0.005	0.02	-0.099	0.021	0.014	-0.014	0.015	0.005	0.011	0.01
ZMYM4 (UniProt Q5VZL5)	-0.022	0.037	-0.009	-0.07	-0.007	0.004	0.028	0.031	0.008	0.042	-0.016	0.003	-0.001	-0.005	-0.061	-0.028	-0.051	0.067	0.021	-0.003
